What was measured:
Test in all cases: log2 ratio of Biotin-Ahx-Ub-VS probe labelling (fragment/DMSO); higher = less target engagement (more negative = stronger competition), active = hit call of the paper (q ≤ 0.05, log2 ratio ≤ -1)
Conditions in all cases: compound concentration: 200 uM; treatment time: 3 h
USP34 = USP34 (UniProt Q70CQ2)
In short: (§1)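 Labelling with Biotin-Ahx-Ub-VS (0.5 µM final, 1 h) followed a 3 h triplicate treatment of HEK293T lysate (495 µg per sample, Tris/CHAPS/IGEPAL buffer with protease inhibitors) with fragment at 200 µM or vehicle. Labelled DUBs were NeutrAvidin-enriched, digested with LysC and trypsin, and run by diaPASEF LC-MS/MS. The values, average log2 fragment/vehicle ratios by unpaired t-test, come from global-median-normalised Spectronaut label-free quantities. Proteins with ≥2 unique peptides were used.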

USP36 = target: T1, USP36 (UniProt Q9P275)
T1 sequence (whole entry): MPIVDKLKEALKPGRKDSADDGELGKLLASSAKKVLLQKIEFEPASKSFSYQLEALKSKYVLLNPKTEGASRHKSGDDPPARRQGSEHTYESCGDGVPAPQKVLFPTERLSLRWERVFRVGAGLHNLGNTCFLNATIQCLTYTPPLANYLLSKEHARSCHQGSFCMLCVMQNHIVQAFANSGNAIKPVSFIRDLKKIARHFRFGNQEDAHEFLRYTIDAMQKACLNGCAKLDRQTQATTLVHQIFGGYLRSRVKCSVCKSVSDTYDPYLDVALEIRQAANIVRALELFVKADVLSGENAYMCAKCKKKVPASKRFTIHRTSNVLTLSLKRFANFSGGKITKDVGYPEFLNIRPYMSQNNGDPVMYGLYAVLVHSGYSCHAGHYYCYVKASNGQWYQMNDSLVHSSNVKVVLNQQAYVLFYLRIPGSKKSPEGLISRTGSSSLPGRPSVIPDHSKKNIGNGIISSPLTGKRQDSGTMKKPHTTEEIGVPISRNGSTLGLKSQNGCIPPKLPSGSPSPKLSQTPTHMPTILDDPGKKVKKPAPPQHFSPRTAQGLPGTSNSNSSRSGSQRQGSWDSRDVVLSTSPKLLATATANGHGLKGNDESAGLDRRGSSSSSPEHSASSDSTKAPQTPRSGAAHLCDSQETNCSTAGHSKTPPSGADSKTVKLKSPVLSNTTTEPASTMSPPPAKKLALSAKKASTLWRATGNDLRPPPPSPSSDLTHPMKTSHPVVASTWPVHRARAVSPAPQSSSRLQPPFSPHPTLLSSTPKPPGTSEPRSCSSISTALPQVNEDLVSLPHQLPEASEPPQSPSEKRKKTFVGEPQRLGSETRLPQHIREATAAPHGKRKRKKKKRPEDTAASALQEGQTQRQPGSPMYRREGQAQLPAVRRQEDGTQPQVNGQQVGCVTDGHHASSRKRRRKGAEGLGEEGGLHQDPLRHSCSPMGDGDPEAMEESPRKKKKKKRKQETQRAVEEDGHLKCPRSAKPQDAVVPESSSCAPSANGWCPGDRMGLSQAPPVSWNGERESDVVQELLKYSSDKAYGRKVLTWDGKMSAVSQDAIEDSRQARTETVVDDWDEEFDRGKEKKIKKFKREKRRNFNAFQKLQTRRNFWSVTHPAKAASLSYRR
In short: as §1

USP38 = target: T2, USP38 (UniProt Q8NB14)
T2 sequence (whole entry): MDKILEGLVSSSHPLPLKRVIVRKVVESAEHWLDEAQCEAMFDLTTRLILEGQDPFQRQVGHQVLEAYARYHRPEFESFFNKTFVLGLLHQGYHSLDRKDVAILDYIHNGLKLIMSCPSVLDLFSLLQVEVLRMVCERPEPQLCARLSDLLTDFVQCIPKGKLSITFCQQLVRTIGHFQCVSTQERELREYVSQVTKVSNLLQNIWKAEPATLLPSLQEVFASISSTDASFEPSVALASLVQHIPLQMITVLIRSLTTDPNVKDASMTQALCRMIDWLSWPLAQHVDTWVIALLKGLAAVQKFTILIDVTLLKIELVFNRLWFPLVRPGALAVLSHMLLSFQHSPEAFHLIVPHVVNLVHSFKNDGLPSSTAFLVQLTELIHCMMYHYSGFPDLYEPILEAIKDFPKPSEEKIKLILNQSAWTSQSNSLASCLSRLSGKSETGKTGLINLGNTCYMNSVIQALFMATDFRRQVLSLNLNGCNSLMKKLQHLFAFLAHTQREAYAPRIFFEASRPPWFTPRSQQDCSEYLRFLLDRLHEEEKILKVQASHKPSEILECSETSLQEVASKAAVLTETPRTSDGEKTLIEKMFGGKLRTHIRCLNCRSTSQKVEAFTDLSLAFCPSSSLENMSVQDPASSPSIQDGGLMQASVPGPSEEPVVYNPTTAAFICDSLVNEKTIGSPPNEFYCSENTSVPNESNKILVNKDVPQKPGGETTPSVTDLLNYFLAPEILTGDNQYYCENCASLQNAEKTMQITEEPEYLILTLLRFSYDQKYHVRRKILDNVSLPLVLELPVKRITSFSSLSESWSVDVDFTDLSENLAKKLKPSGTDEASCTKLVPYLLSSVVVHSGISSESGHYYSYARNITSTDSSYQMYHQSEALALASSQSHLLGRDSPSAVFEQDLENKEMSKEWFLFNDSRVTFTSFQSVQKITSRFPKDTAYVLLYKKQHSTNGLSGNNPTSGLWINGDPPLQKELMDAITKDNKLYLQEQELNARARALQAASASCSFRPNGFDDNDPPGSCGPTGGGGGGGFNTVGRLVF
In short: as §1

USP39 = target: T3, USP39 (UniProt Q53GS9)
T3 sequence (whole entry): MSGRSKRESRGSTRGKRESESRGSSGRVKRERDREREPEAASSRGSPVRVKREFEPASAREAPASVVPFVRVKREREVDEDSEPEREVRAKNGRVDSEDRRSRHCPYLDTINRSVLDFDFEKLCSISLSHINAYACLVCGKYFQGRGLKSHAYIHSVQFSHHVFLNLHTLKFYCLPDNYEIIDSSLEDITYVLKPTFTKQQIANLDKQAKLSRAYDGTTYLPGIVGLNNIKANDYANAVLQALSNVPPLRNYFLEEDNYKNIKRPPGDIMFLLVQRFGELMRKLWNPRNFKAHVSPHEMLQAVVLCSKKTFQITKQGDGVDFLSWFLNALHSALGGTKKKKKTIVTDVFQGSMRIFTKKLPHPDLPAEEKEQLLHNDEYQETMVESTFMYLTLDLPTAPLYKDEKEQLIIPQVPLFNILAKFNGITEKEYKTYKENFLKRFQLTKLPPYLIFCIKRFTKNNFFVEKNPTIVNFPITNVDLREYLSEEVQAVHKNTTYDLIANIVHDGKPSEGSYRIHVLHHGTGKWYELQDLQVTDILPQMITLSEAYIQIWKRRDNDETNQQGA
In short: as §1

USP4 = target: T4, USP4 (UniProt Q13107)
T4 sequence (whole entry): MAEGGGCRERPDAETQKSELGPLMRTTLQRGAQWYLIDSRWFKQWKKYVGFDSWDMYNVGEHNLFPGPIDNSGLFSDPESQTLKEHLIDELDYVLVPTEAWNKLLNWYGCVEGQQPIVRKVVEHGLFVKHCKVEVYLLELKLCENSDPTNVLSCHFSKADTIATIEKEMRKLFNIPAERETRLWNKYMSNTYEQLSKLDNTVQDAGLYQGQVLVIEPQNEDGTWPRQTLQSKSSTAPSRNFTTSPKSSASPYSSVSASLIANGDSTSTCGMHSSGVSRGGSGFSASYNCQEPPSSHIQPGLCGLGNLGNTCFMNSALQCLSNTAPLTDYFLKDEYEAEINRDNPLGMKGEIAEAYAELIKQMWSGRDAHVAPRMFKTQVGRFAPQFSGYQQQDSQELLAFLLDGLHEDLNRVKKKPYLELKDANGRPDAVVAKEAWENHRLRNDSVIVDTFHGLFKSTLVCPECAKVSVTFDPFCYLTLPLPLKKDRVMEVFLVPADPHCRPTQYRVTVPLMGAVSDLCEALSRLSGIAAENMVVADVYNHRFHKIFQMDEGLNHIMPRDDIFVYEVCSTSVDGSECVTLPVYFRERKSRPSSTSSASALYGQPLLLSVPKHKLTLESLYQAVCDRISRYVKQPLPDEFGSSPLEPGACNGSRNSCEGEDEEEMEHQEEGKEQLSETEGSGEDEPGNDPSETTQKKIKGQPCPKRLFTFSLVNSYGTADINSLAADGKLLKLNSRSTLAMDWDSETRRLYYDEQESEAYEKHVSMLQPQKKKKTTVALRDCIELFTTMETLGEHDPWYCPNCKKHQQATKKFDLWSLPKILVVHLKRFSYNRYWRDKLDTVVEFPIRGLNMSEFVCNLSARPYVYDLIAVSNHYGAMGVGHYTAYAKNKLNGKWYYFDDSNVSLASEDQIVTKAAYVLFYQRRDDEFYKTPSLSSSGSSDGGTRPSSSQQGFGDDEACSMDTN
In short: as §1

Measured: log2 ratio of Biotin-Ahx-Ub-VS probe labelling

USP34, sequence (Q70CQ2 whole entry, the tested form may be a part): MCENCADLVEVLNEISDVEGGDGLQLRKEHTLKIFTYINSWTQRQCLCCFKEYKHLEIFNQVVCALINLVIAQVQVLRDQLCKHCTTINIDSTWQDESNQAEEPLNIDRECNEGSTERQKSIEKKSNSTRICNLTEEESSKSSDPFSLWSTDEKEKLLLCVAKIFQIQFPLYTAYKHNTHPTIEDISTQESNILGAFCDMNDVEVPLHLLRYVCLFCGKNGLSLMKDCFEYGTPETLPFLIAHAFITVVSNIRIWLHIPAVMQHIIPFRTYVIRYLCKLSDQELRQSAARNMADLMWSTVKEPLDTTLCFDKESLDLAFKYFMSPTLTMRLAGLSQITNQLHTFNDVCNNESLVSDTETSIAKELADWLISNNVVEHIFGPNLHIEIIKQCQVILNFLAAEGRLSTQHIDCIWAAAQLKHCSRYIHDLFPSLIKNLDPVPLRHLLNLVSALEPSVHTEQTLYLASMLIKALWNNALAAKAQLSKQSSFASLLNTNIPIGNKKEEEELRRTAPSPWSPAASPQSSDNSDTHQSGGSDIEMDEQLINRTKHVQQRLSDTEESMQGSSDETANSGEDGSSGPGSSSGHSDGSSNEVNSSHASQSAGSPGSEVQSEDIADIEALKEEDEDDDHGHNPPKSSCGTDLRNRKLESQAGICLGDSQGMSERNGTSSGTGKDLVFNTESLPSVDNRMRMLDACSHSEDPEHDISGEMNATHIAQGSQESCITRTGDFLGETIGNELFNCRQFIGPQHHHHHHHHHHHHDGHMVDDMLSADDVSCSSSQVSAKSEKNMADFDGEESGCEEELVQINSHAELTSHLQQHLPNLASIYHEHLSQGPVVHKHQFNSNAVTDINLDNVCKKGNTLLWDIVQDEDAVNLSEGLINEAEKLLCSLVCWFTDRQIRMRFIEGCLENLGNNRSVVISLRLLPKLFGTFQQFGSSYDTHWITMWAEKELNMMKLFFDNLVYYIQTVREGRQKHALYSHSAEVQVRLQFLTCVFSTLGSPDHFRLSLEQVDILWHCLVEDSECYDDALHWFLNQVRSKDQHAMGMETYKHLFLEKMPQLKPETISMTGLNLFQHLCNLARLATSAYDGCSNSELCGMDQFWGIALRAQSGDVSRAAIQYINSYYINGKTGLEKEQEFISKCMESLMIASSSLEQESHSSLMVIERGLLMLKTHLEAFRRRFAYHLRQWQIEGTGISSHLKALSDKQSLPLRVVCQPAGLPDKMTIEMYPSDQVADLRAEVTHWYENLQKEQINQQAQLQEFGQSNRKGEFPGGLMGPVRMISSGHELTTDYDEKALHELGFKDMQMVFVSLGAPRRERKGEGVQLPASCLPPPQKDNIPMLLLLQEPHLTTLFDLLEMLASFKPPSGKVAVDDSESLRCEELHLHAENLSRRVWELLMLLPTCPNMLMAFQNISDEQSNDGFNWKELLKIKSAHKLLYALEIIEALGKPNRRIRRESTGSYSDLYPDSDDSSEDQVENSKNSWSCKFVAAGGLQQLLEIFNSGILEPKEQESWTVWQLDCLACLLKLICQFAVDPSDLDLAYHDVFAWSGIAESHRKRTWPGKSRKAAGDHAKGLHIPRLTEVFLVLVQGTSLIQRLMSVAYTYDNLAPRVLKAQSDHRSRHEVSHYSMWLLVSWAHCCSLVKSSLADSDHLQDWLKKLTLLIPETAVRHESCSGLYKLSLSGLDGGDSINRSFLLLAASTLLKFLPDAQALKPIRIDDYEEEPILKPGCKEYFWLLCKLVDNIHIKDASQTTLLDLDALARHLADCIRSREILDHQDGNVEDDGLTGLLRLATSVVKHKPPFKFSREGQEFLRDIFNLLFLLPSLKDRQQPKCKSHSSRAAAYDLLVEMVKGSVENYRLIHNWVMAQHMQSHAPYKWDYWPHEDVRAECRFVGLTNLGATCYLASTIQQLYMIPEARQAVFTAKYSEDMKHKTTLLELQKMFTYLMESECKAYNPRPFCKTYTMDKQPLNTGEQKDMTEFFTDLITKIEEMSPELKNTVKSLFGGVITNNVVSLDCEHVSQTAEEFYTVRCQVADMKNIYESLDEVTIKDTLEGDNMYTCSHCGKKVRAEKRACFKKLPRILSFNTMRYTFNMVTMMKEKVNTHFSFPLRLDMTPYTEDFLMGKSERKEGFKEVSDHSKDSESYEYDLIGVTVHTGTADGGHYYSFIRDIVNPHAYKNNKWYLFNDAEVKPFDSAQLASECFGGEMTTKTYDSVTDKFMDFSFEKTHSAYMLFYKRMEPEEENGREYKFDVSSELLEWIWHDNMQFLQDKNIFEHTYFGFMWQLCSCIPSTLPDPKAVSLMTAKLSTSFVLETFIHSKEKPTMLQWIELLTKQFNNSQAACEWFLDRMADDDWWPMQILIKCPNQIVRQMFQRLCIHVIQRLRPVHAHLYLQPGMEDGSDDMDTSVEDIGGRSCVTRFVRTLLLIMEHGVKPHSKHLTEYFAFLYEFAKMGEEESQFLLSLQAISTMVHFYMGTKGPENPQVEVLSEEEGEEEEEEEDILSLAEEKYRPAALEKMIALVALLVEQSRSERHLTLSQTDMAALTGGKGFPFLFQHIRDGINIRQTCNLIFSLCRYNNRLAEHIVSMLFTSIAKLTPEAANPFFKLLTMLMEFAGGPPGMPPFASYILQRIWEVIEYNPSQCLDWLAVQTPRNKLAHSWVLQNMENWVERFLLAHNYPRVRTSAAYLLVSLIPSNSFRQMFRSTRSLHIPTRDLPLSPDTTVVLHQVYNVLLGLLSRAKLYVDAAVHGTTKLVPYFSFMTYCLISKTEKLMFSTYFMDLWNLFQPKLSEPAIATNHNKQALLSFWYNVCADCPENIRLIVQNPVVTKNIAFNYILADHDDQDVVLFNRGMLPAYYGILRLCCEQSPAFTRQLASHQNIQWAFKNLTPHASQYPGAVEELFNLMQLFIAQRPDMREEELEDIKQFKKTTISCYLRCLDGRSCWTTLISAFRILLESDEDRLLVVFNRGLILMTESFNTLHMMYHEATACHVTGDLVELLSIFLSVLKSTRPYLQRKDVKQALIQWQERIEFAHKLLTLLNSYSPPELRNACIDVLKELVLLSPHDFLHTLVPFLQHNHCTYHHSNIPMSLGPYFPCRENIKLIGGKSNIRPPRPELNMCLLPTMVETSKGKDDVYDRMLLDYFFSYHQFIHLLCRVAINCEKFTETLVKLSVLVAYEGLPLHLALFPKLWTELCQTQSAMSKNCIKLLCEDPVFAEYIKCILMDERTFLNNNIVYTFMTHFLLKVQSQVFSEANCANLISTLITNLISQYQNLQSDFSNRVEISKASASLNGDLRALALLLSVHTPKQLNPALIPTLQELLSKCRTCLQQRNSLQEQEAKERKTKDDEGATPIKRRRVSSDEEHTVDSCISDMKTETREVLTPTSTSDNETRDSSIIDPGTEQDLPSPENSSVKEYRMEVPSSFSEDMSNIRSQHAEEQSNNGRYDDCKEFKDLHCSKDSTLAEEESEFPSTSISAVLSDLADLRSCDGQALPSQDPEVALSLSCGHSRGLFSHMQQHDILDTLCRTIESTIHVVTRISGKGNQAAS

CC(NC(=O)CCl)c1ccc2[nH]ncc2c1 (stereo not given)
inactive: USP34 -0.271 | USP36 -0.00241 | USP38 -0.222 | USP39 -0.146 | USP4 -0.324

From the supplement of paper PMC11732987, “Enantioselective OTUD7B fragment discovery through chemoproteomics screening and high-throughput optimisation” (Communications Chemistry, 2025)
